About 79,000 compounds went through this panel and 15% of them were active in at least one assay; those are over-represented in the sample as a whole. Active and inactive are the calls of the source. Cut-off read from the data, not from the text of the source: active = growth inhibition above about 70%; inactive = the rest.
Key:
[1] = NCI Yeast Anticancer Drug Screen. Data for the rad52 strain (AID 147);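 note: 0% = growth of vehicle-treated control cultures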; details: S. cerevisiae rad52 mutant growth inhibition, active compounds read high
Summary of the method: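 Compounds are applied to a genetically defined yeast strain lacking normal DNA damage repair, and inhibition of growth is expressed relative to cultures given vehicle only.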

[2] = NCI Yeast Anticancer Drug Screen. Data for the wt1 strain (AID 149);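 note: 0% = growth of vehicle-treated wt1 cultures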; details: S. cerevisiae wt1 strain (SPY 50644) growth inhibition, active compounds read high
Summary of the method: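 wt1 strain grown with compound or vehicle; inhibition taken from the growth difference.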

[3] = NCI Yeast Anticancer Drug Screen. Data for the rad50EPP+ strain (AID 151);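 note: 0% = growth of vehicle-treated control cultures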; details: S. cerevisiae rad50 mutant strain, active compounds read high
Summary of the method: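 Compounds were applied to the rad50EPP+ yeast strain, which bears a defined DNA repair alteration, and growth inhibition was determined relative to vehicle-treated cultures.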

[4] = NCI Yeast Anticancer Drug Screen. Data for the mgt1 strain (AID 153); details: S. cerevisiae mgt1 mutant growth inhibition, active compounds read high
Summary of the method: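 Strain: mgt1 yeast, one of a set carrying defined DNA damage repair or cell cycle control alterations. Compound-treated growth compared with vehicle.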

[5] = NCI Yeast Anticancer Drug Screen. Data for the rad50 strain (AID 155);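 note: 0% = growth of vehicle-only cultures of the same strain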; details: S. cerevisiae rad50 strain growth inhibition, active compounds read high
Summary of the method: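 DNA repair mutant yeast, compound exposure, growth read-out; inhibition is taken relative to vehicle.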

[6] = NCI Yeast Anticancer Drug Screen. Data for the mec2-1 strain (AID 157); details: S. cerevisiae mec2-1 strain, active compounds read high
Summary of the method: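 Strain: mec2-1 (DNA repair/cell cycle alteration). Compound exposure, then growth measured; inhibition expressed relative to vehicle.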

[7] = NCI Yeast Anticancer Drug Screen. Data for the rad14 strain (AID 159);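 note: 0% = growth of vehicle-treated control cultures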; details: S. cerevisiae rad14 strain growth inhibition, active compounds read high
Summary of the method: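 DNA repair-defective yeast, compound-exposed; % growth inhibition derived by comparison with vehicle-treated controls.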

[8] = NCI Yeast Anticancer Drug Screen. Data for the sgs1 mgt1 strain (AID 161);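 note: 0% = growth of cultures given vehicle only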; details: S. cerevisiae sgs1 mgt1 strain, active compounds read high
Summary of the method: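 Read-out: growth inhibition vs vehicle controls. Cells: mutant yeast strain deficient in DNA damage repair.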

[9] = NCI Yeast Anticancer Drug Screen. Data for the CLN2oe strain (AID 163);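 note: 0% = growth of vehicle-only control cultures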; details: S. cerevisiae CLN2oe strain, active compounds read high
Summary of the method: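 Growth of a genetically modified yeast strain is measured after compound exposure and compared with cultures given vehicle alone.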

[10] = NCI Yeast Anticancer Drug Screen. Data for the cln2 rad14 strain (AID 165);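 note: 0% = growth equal to vehicle treated cultures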; details: S. cerevisiae cln2 rad14 strain, active compounds read high
Summary of the method: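 Compounds are applied to the cln2 rad14 yeast strain, and growth is then compared with that of vehicle-treated cultures to give inhibition.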

[11] = NCI Yeast Anticancer Drug Screen. Data for the bub3 strain (AID 167); details: S. cerevisiae bub3 mutant strain, active compounds read high
Summary of the method: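 In this screen, a yeast mutant lacking normal mitotic checkpoint function is challenged with compound. Relative growth versus vehicle gives the inhibition value.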

[12] = NCI Yeast Anticancer Drug Screen. Data for the wt2 strain (AID 169);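 note: 0% = growth of vehicle-treated yeast cultures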; details: S. cerevisiae wt2 strain growth inhibition, active compounds read high
Summary of the method: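 This strain belongs to a panel of yeast strains with defined genetic alterations in DNA damage repair or cell cycle control. Compounds are applied, and growth inhibition is measured against vehicle-treated cultures.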

[13] = NCI Yeast Anticancer Drug Screen. Data for the mlh1 strain (AID 171);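 note: 0% = growth of vehicle-treated control cultures of the same strain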; details: S. cerevisiae mlh1 strain growth inhibition, active compounds read high
Summary of the method: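 Growth of the mutant yeast strain after compound exposure, expressed as inhibition relative to vehicle-only controls.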

[14] = NCI Yeast Anticancer Drug Screen. Data for the sgs1 strain (AID 173);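 note: 0% = growth of vehicle-only control cultures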; details: S. cerevisiae sgs1 mutant, active compounds read high
Summary of the method: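 Growth of a yeast strain bearing a defined genetic alteration is measured after compound treatment. Inhibition is expressed relative to vehicle-only controls.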

[15] = NCI Yeast Anticancer Drug Screen. Data for the mlh1 rad18 strain (AID 175); details: S. cerevisiae mlh1 rad18 strain growth inhibition, active compounds read high
Summary of the method: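 Read-out is yeast growth inhibition, calculated against vehicle-only controls. The compound was applied to a strain engineered with DNA damage repair alterations.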

[16] = NCI Yeast Anticancer Drug Screen. Data for the rad18 strain (AID 177); details: S. cerevisiae rad18 mutant growth inhibition, active compounds read high
Summary of the method: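 Growth of the mutant yeast strain after compound exposure, normalised to vehicle-only cultures.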

[17] = at 5.0 µM (retest, dose inferred, filed as 0.5)
[18] = at 50.0 µM (retest, dose inferred, filed as 5.0)

Measured: growth inhibition

COc1ccc(/C=C2\NC(=S)N(/C=C3\C(=O)Oc4ccccc4C3=O)C2=O)cc1
active: [5]; at 50.0 µM 70.2% | [8]; at 50.0 µM 84.2% | [10]; at 50.0 µM 89.2% | [11]; at 50.0 µM 79.2% | [15]; at 50.0 µM 72.8%
inactive: [1]; at 1.2 µM -1% | [1]; at 3.7 µM -1% | [1]; at 11.0 µM 3% | [1]; at 33.0 µM 5% | [1]; at 100.0 µM 21% | [2]; at 1.2 µM 1% | [2]; at 3.7 µM 1% | [2]; at 11.0 µM 1% | [2]; at 33.0 µM 4% | [2]; at 100.0 µM 15% | [3]; at 1.2 µM -2% | [3]; at 3.7 µM -3% | [3]; at 11.0 µM -1% | [3]; at 33.0 µM -1% | [3]; at 100.0 µM -2% | [4]; at 1.2 µM -5% | [4]; at 3.7 µM -5% | [4]; at 11.0 µM -3% | [4]; at 33.0 µM -8% | [4]; at 100.0 µM 28% | [5]; at 1.2 µM -4% | [5]; at 3.7 µM 4% | [5]; [17] 3% | [5]; at 11.0 µM -17% | [5]; at 33.0 µM 5% | [5]; [18] 24% | [5]; at 100.0 µM 20% | [6]; at 1.2 µM 0% | [6]; at 3.7 µM 1% | [6]; [17] -1% | [6]; at 11.0 µM 3% | [6]; at 33.0 µM 15% | [6]; [18] 1% | [6]; at 50.0 µM 56.2% | [6]; at 100.0 µM 24% | [7]; at 1.2 µM 1% | [7]; at 3.7 µM 0% | [7]; at 11.0 µM 2% | [7]; at 33.0 µM 7% | [7]; at 100.0 µM 21% | [8]; [17] 0% | [8]; [18] 8% | [9]; at 1.2 µM -6% | [9]; at 3.7 µM -6% | [9]; at 11.0 µM -9% | [9]; at 33.0 µM 11% | [9]; at 100.0 µM 34% | [10]; [17] 41% | [10]; [18] 26% | [11]; at 1.2 µM -3% | [11]; at 3.7 µM -2% | [11]; [17] -5% | [11]; at 11.0 µM -2% | [11]; at 33.0 µM 4% | [11]; [18] 4% | [11]; at 100.0 µM 15% | [12]; at 1.2 µM -6% | [12]; at 3.7 µM -1% | [12]; at 11.0 µM -1% | [12]; at 33.0 µM 5% | [12]; at 100.0 µM 27% | [13]; at 1.2 µM -1% | [13]; at 3.7 µM 1% | [13]; at 11.0 µM 1% | [13]; at 33.0 µM 9% | [13]; at 100.0 µM 25% | [14]; at 1.2 µM 0% | [14]; at 3.7 µM 2% | [14]; at 11.0 µM 2% | [14]; at 33.0 µM 20% | [14]; at 100.0 µM 35% | [15]; [17] 4% | [15]; [18] 2% | [16]; at 1.2 µM -3% | [16]; at 3.7 µM -1% | [16]; at 11.0 µM 1% | [16]; at 33.0 µM 5% | [16]; at 100.0 µM 14%

Reference: PubChem BioAssay (NCI)
